An excerpt weighted towards active compounds, which were near 1.6% of everything screened.
KCNQ2 pot = KCNQ2 (rat) channel potentiation; CHO-K1 KCNQ2, FluxOR thallium flux fluorescence; active compounds read high; B-score at 10 µM; 310,000 tested, 0.54% active;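 active means fluorescence ratio B-score at least 3 SD of library B-scores, with initial fluorescence B-score within 3 of them, cut at about 5.3 in these data; same plate scores as AID 2156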;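 further: B-score of peak minus minimum over baseline fluorescence ratio after K+ and Tl+ stimulus; positive B-score means potentiation of KCNQ2 with more thallium influx and brighter signal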
KCNQ2 block = inhibitors of rat KCNQ2 potassium channel; B-score at 10 µM; CHO-K1 KCNQ2, FluxOR thallium flux, 20 min; active compounds read low; O88943; 310,000 tested, 1.1% active;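 active means fluorescence ratio B-score at most minus 3 library SDs, with starting brightness B-score within 2 library SDs, cut at about -5.5 in these data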
Numbers without * were called inactive; i = inactive; . = not tested or not shown.

SMILES	KCNQ2 pot	KCNQ2 block
O=C(Nc1cccc(Cl)c1)c1cccc(N2C(=O)C3CC=CCC3C2=O)c1 (configuration not stated)	-6	-6*
Cc1ccc(S(=O)(=O)Cc2ccc(C(=O)NC3CCCC3)o2)cc1	.	i
COc1ccccc1NC(=O)OC(C)c1ccc(Cl)cc1 (configuration not stated)	-5.8	-5.8*
c1ccc(-c2ccc(-c3nc(-c4ccccn4)no3)cc2)cc1	.	i
C/C(=N\NC(=O)COc1ccccc1-c1ccccc1)c1cccnc1	-6.4	-6.4*
CC(C)Nc1ccc(Nc2ccnc3cc4ccccc4cc23)cc1	.	i
O=C(Nc1ccc2[nH]c(=S)sc2c1)c1ccccc1	16*	i
CCOC(=O)C1(CC2CCCCO2)CCN(Cc2nccn2-c2ccc(OC)cc2)CC1 (configuration not stated)	.	i
COc1ccccc1CN1C(=O)CN(C2CCCCCC2)C(=O)C1c1ccc(F)cc1 (configuration not stated)	-6.1	-6.1*
Cc1ccc(NC(=O)NCC2CCN(Cc3cccc(Cl)c3)CC2)c(Cl)c1	6.5*	i
CC(C)Cc1cc(C(C)(C)C)ccc1OC(=S)N(C)C	-7.8	-7.8*
CCCNC(=O)OC[C@H]1O[C@H](CCO/N=C(\C)CCN2CCc3nc(-c4ccccc4)c(-c4ccccc4)cc3C2)C=C[C@@H]1Oc1ccc(OC)cc1	.	i
CN(c1ccccc1)S(=O)(=O)c1cccc(NC(=O)CSc2ncc(C(F)(F)F)cc2Cl)c1	9.7*	i
CCOC(=O)C1CCCN(C(=O)c2cnn3c(C(F)(F)F)cc(-c4ccccc4)nc23)C1 (configuration not stated)	.	i
Cc1ccc(Sc2c(CO)c(-c3ccccc3)nn2C)cc1	.	i
COC(=O)c1cc(-c2ccc(Br)cc2)on1	0.65	i
CCOC(=O)CN1C(=O)N[C@@H](c2cccc(F)c2)C(C(C)=O)=C1C	.	i
CC(=O)N1CCCc2cc(S(=O)(=O)Nc3ccc4c(c3)OCO4)ccc21	1.1	i
COc1ccccc1-c1ccc(SCc2cccc(C)c2)nn1	-6.2	-6.2*
CCOc1ccc(CN2C(=O)c3ccccc3C2=O)cc1C(=O)O	0.15	i
O=C(NC1CCCc2ccccc21)c1cccc(Br)c1 (configuration not stated)	.	i
Cc1cc(C)n(C(=O)c2cccc(S(=O)(=O)N3CCOCC3)c2)n1	.	i
Cc1cc(NS(=O)(=O)c2ccc(NC(=O)/C=C/c3ccco3)cc2)nc(C)n1	.	i
Cc1ccc(NC(=O)NC(=O)c2cnccc2C(F)(F)F)c(C)c1	0.34	i
Cc1cc(NS(=O)(=O)c2ccc(NC(=O)C(C)Oc3ccc(Cl)cc3)cc2)no1 (configuration not stated)	1.3	i
SMILES	KCNQ2 pot	KCNQ2 block
Cc1csc(=O)n1CC(=O)OCC(=O)NNC(=O)c1ccc([N+](=O)[O-])cc1	0.05	i
O=c1c2ccccc2nc(-c2ccco2)n1Cc1ccccc1	.	i
COc1cc(-c2cc(C(=O)Nc3nc4ccccc4s3)c3ccccc3n2)cc(OC)c1OC	.	i
COc1ccc(N2C3=C(CC4=C2CC(C)(C)CC4=O)C(=O)CC(C)(C)C3)cc1	-10	-10*
Cc1cc(C)nc(SCC(=O)N2CCc3ccccc32)n1	.	i
COc1ccc(C(=O)NC(=S)Nc2ccc(S(N)(=O)=O)cc2)cc1	1.6	i
COc1ccc(/C=N/NC(=O)c2nc(-c3ccccc3)cc(-c3ccccc3)n2)cc1O	0.2	i
COc1cc(NC(=O)COc2ccc(Cl)cc2)ccc1NC(=O)C(C)C	.	i
Cc1cccc2c(C(=O)N3CCN(c4ccccc4)CC3)cc(-c3ccncc3)nc12	.	i
CCCCCC(=O)Nc1cccc2ccccc12	5.7*	i
O=C(CCN1CCCCC1)NNC(=O)C12CC3CC(CC(C3)C1)C2	.	i
O=C(Cn1c(=O)n(Cc2ccc3c(c2)OCO3)c(=O)c2ccccc21)N1CCCc2ccccc21	.	i
COc1ccc(/C=C2\SC(=O)NC2=S)cc1OC	5.9*	i
Cc1cc(OC(=O)N2CCOCC2)cc(C)c1Cl	2	i
CC(C)Oc1ccc(C(CCNCc2ccc(O)cc2)c2ccccc2)cc1 (configuration not stated)	.	i
O/N=C(/CCc1ccccc1)c1ccc2c(c1)OCCO2	-5.9	-5.9*
CN(Cc1nc2ccccc2c(=O)[nH]1)CC(O)COCc1ccco1 (configuration not stated)	.	i
CCC(C)Oc1nc(C)cc(C)c1S(=O)(=O)c1ccccc1C (configuration not stated)	.	i
CC(=O)Oc1c(-c2ccco2)oc2ccccc2c1=O	5.9*	i
CN1/C(=C\C(=O)COC(=O)c2ccc(O)cc2)C(C)(C)c2ccccc21	-6.2	-6.2*
